LGR2 inh = inhibitors of bursicon-induced LGR2 CRE-luciferase signal, primary screen, cell-based, HEK293, CRE-luciferase reporter, bursicon stimulation. Drosophila bursicon receptor LGR2 (rickets). 380,000 tested, 0.35% active. inhibition, % at 9.99 µM. bursicon-stimulated, 4 h;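 active = drop in luminescence signal, shown as inhibition above about 50% in the replicate tests, limit read from the data, passing the limit was not always enough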;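 note: agonist challenge used bursicon conditioned medium at about half maximal strength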
SENP6 block = SENP6 protease inhibitors, primary screen, biochemical, luminescence, uHTS. 330,000 tested, 1.8% active. AID 2599, 2010. inhibition, % at 10 µM. Recombinant SENP6 catalytic domain, aminoluciferin luminescence. Sentrin-specific protease 6 (Homo sapiens), Q9GZR1;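 active = inhibition above about 50% at the single tested dose, limit read from the data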;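 note: plate controls were DMSO wells with enzyme for no effect and DMSO wells lacking enzyme for full effect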
SENP8 block-1 = SENP8 protease inhibitors, primary screen, biochemical, luminescence | 330,000 tested, 1.2% active | purified SENP8, Z-RLRGG-aminoluciferin cleavage | Sentrin-specific protease 8 (Homo sapiens), Q96LD8 | inhibition, % at 10 µM | AID 2540, 2010; in the data active = inhibition above about 50%
Target sequence (Q96LD8 whole entry, looked up): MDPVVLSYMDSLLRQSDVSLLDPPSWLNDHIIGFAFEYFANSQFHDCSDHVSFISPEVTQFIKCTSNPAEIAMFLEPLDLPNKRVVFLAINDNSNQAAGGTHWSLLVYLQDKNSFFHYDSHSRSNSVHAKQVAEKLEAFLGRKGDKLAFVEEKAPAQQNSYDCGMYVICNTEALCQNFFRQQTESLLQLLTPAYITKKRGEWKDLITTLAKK
HSP90 inh = HSP90 inhibitors, primary screen, cell lysate, luminescence; Heat shock protein HSP 90 (rabbit reticulocyte lysate; luciferase refolding); Rabbit reticulocyte lysate, luciferase refolding luminescence, 3 h; inhibition, % at 5.6 µM; 290,000 tested, 0.91% active;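 active = inhibition above the screen-wide mean plus 3 SD, computed separately per campaign, cut at about 16% in these data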;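 note: 0% = DMSO wells and 100% = 60 µM geldanamycin wells; inhibitors lower the luminescence because luciferase stays unfolded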
SENP7 inh = SENP7 protease inhibitors, primary screen, biochemical, luminescence, uHTS. inhibition, % at 5 µM. 330,000 tested, 1.5% active. recombinant SENP7, Z-RLRGG-aminoluciferin luminescence, 40 min. AID 434973, 2010. Sentrin-specific protease 7 (Homo sapiens), Q9BQF6;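 active = inhibition above about 50% at the single test dose, limit read from the data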;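 note: plate controls were DMSO with enzyme for no effect and no enzyme buffer wells for full effect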
SENP8 block-2 = human SENP8 protease inhibitors, primary screen, biochemical, fluorescence, Nedd8 protein substrate, uHTS. Sentrin-specific protease 8 (Homo sapiens), Q96LD8. recombinant SENP8. inhibition, % at 20 µM. 360,000 tested, 0.64% active; in the data active = inhibition mostly above about 40%, no sharp cut-off; inactive = mostly below about 27%
SENP8 conf = SENP8 protease inhibitors, retest, confirmation, biochemical, luminescence, single concentration. shares compounds with SENP7 inh. Recombinant SENP8, Z-RLRGG-aminoluciferin luminescence, 60 min. inhibition, % at 12.5 µM. 6,200 tested, 40% active. AID 488912, 2010;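 active = mean inhibition across replicates above about 50%, limit read from the data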
SENP6 conf = SENP6 protease inhibitors, confirmation, biochemical, luminescence, single concentration. shares compounds with SENP7 inh. recombinant SENP6, Z-RLRGG-aminoluciferin luminescence. inhibition, % at 12.5 µM. 6,200 tested, 58% active. AID 488915, 2010
SENP7 conf = SENP7 protease inhibitors, retest, confirmation, biochemical, luminescence, single concentration. shares compounds with SENP7 inh. recombinant SENP7, Z-RLRGG-aminoluciferin luminescence, 40 min. inhibition, % at 12.5 µM. 6,200 tested, 69% active. AID 488917, 2010
Casp3 select = caspase-3 protease inhibitors, confirmation, selectivity assay for SENP inhibitor project, biochemical, single concentration. 6,200 tested, 60% active. shares compounds with SENP7 inh. AID 488918, 2010. purified caspase-3, Z-DEVD-aminoluciferin luminescence, 60 min. inhibition, % at 12.5 µM;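 active = mean inhibition above about 50%, limit read from the data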;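 note: plate controls were enzyme with DMSO for no effect and wells without caspase-3 for full effect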
Target sequence (P42574 28-227 limits assumed): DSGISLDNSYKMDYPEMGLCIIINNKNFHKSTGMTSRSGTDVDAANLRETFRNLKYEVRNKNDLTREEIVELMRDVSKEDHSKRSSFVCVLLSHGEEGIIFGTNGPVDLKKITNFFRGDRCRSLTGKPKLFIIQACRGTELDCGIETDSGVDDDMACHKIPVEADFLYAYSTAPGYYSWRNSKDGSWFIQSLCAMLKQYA
Luc interf = counter-screen for SENP inhibitors: luminescence interference; inhibition, % at 12.5 µM; 6,200 tested, 39% active; Pre-incubated SENP8/Z-RLRGG-aminoluciferin, luciferase luminescence interference; shares compounds with SENP7 inh; AID 488919;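 active = mean inhibition above about 50% when retested at one dose, limit read from the data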;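 note: plate controls were DMSO wells with completed reaction for no effect and substrate without enzyme for full effect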
An asterisk follows results filed as active. Compounds with a hit are over-represented: about 2.3% of the library has one in this group of screens.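 Rule for the calls, unless noted: active = mean inhibition above about 50% in the one-dose retest (limit read from the data); inactive = the rest.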

Screening CN1CCN(C(=O)C[C@@H]2CC[C@H]3[C@@H](COC[C@@H](O)CN3C(=O)C3CCCC3)O2)CC1 returned LGR2 inh -1.7.
Screening C[C@@H]1CCCCO[C@H](CN(C)S(C)(=O)=O)[C@@H](C)CN([C@@H](C)CO)C(=O)c2cc(NC(=O)c3ccncc3)ccc2O1 returned LGR2 inh -8.7.
COc1cc(N/N=C/c2ccc(N(C)C)cc2)ncn1 was read as LGR2 inh 73.8*, SENP6 block 96.0*, SENP8 block-1 93.2*, HSP90 inh 15.7, SENP7 inh 96.7*, SENP8 block-2 -389.3, SENP8 conf 70.2*, SENP6 conf 81.2*, SENP7 conf 93.8*, Casp3 select 78.3* and Luc interf 23.2.
For CCCNC(=O)Nc1ccc2c(c1)C(=O)N(C)C[C@@H](OC)[C@@H](C)CN(C(=O)c1ccccc1F)[C@@H](C)CO2 the results were LGR2 inh 8.4.
For Cn1nc(C(=O)Nc2ccc3c(c2)OCCO3)cc1C(=O)O the results were SENP6 block 56.4*, SENP8 block-1 40.3, HSP90 inh -0.2, SENP7 inh 66.2*, SENP8 block-2 5.8, SENP8 conf 56.1*, SENP6 conf 53.9*, SENP7 conf 86.1*, Casp3 select 85.2* and Luc interf 64.5*.
For CCOC(=O)c1sc(=NC(=O)c2ccc(Cl)s2)n(C)c1C the results were LGR2 inh -68.1, SENP6 block -23.6, SENP8 block-1 7.8, HSP90 inh 6.8, SENP7 inh 53.2*, SENP8 block-2 -402.3, SENP8 conf 13.1, SENP6 conf 12.0, SENP7 conf 27.6, Casp3 select 22.8 and Luc interf 11.5.
`CCCCCC(=O)Nc1ccc2oc(-c3cncc(Br)c3)nc2c1` gave SENP6 block -14.2, SENP8 block-1 -2.3, HSP90 inh -0.2, SENP7 inh 100.9*, SENP8 block-2 -284.0, SENP8 conf 3.1, SENP6 conf 0.7, SENP7 conf -1.1, Casp3 select 9.5 and Luc interf 0.4.
Screening CC(=O)Cc1nsc(NC(=O)c2oc(-c3ccccc3Cl)cc2C)n1 returned LGR2 inh -7.1, SENP6 block 0.1, SENP8 block-1 3.9, HSP90 inh -3.1, SENP7 inh 5.2 and SENP8 block-2 -179.1.
Screening COc1ccccc1C(=O)N1CCc2ccccc21 returned SENP6 block -1.4, SENP8 block-1 3.5, HSP90 inh -2.8, SENP7 inh -3.6 and SENP8 block-2 8.0.
Screening Cc1cc(NS(=O)(=O)c2ccc(NC(=O)Nc3ccccc3)cc2)no1 returned SENP6 block 53.8*, SENP8 block-1 22.7, HSP90 inh -0.2, SENP7 inh 33.0, SENP8 block-2 19.6, SENP8 conf 34.2, SENP6 conf 30.4, SENP7 conf 67.1*, Casp3 select 68.8* and Luc interf 30.2.
For CCOC(=O)c1sc(-c2ccccc2)nc1C the results were LGR2 inh -18.4, SENP6 block 31.2, SENP8 block-1 11.8, HSP90 inh 0.9, SENP7 inh 23.4 and SENP8 block-2 15.1.
Screening O=C(CSc1ccccn1)N/N=C/c1cc([N+](=O)[O-])ccc1O returned LGR2 inh 5.6, SENP6 block 52.2*, SENP8 block-1 6.3, HSP90 inh 1.3, SENP7 inh 14.6, SENP8 block-2 26.8*, SENP8 conf 33.2, SENP6 conf 26.2, SENP7 conf 65.2*, Casp3 select 57.9* and Luc interf 35.5.
For Nc1ccccc1C(=O)N1CCc2ccccc21 the results were LGR2 inh -24.3, SENP6 block 55.1*, SENP8 block-1 14.0, HSP90 inh -0.7, SENP7 inh -15.9, SENP8 block-2 -42.5, SENP8 conf 42.0, SENP6 conf 36.2, SENP7 conf 25.4, Casp3 select 42.8 and Luc interf 55.0*.
`COC(=O)c1ccc(/C=C2/SC(=S)N(CCCC(=O)Nc3ccccn3)C2=O)cc1` gave LGR2 inh -13.6, SENP6 block -22.0, SENP8 block-1 -11.4, HSP90 inh 2.5, SENP7 inh 8.2 and SENP8 block-2 32.8.
Cc1ccc2nsnc2c1S(=O)(=O)N(CCO)Cc1cc2cc3c(cc2[nH]c1=O)OCCO3 was read as LGR2 inh 1.0, SENP6 block -32.2, SENP8 block-1 -5.1, HSP90 inh 5.7, SENP7 inh 70.8*, SENP8 block-2 -165.0, SENP8 conf -10.0, SENP6 conf -6.0, SENP7 conf -12.8, Casp3 select -1.7 and Luc interf 1.5.
`c1cc(-c2noc(-c3ccc4c(c3)OCO4)n2)ccn1` gave HSP90 inh 2.6.
Screening COc1cccc(-c2cc(C(F)(F)F)c(C#N)c(=O)[nH]2)c1 returned LGR2 inh 10.8, SENP6 block 84.7*, SENP8 block-1 84.6*, HSP90 inh 0.8, SENP7 inh 35.5, SENP8 block-2 -443.2, SENP8 conf -13.9, SENP6 conf 69.6*, SENP7 conf 84.8*, Casp3 select 70.3* and Luc interf 76.6*.
For CO[C@@H]1CN(C)C(=O)c2cc(NS(C)(=O)=O)ccc2OC[C@@H](C)NC[C@@H]1C the results were LGR2 inh 3.1.
`Cc1ccc(-c2cc(-c3ccc(F)cc3)n[nH]2)c(O)c1` gave LGR2 inh -72.3, SENP6 block 83.3*, SENP8 block-1 78.8*, HSP90 inh -1.4, SENP7 inh 75.5*, SENP8 block-2 2.2, SENP8 conf 86.3*, SENP6 conf 85.5*, SENP7 conf 95.4*, Casp3 select 42.9 and Luc interf 76.1*.

From PubChem BioAssay
